Assay results: PubChem BioAssay (NCI)
About 83,000 compounds went through this panel and 20% of them were active in at least one assay; those are over-represented in the sample as a whole.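 Growth was measured after 48 h exposure to one concentration of compound in 96-well plates. Values under 10 count as active.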 The source made the active and inactive calls.

System: HL-60(TB) leukemia
Experiment: NCI-60 one-dose screen, 48 h (100 = growth as untreated, 0 = no growth, -100 = all killed)
Conditions: 10 µM unless noted

Row | SMILES | growth
1 | CCN1CCN(c2nc(NNC(=O)c3ccc(OC)cc3)nc(N3CCN(C(c4ccccc4)c4ccccc4)CC3)n2)CC1 | 18.7% (inactive)
2 | CCC1=C[C@H]2CN(CCc3c([nH]c4ccccc34)[C@@](C(=O)OC)(c3cc4c(cc3OC)N(C)[C@H]3[C@@](O)(C(=O)OC)[C@H](OC(C)=O)[C@]5(CC)[C@@H]6C[C@@H]6CN6CC[C@]43[C@@H]65)C2)C1 | -33.4% (active)
3 | CC(=O)Nc1ccc(O)c(C)c1 | 104% (inactive)
4 | O=C1/C(=C/c2ccc([N+](=O)[O-])cc2)CN(C(=O)CCN2CCC(=NO)CC2)C/C1=C\c1ccc([N+](=O)[O-])cc1 | 2.62% (active)
5 | O=C(NNC(=O)c1ccc(NC(=O)c2ccccn2)cc1)Nc1ccc2ccccc2c1 | 105% (inactive)
6 | COc1cc(C2CC(c3ccc(C)cc3)=NN2C=O)ccc1Oc1ccnc2cc(Cl)ccc12 (stereo unspecified) | 94.8% (inactive)
7 | O=C(/C=C/c1cc([N+](=O)[O-])ccc1Cl)c1ccccc1 | 61.7% (inactive)
8 | C#CC#CC#CC#CC#CC#CC#CC#CC[C@H]1OC[C@H](COC(=O)O[C@@H](C(=O)O[C@H]2C[C@@]3(O)[C@@H](OC(=O)c4ccccc4)[C@@H]4[C@]5(OC(C)=O)CO[C@@H]5C[C@H](O)[C@@]4(C)C(=O)[C@H](OC(C)=O)C(=C2C)C3(C)C)[C@@H](NC(=O)c2ccccc2)c2ccccc2)O1 | 11.3% (inactive)
9 | C[C@@]1(N2C(=O)OC[C@@H]2c2ccccc2)C(=O)N([C@H](CC(=O)N2CCC(N3CCCCC3)CC2)C(=O)NCc2cccc(C(F)(F)F)c2)[C@@H]1/C=C/c1ccccc1 | 81% (inactive)
10 | NC(=S)N/N=C(/c1ccccc1)c1ccccc1N | 73.3% (inactive)
11 | CC(=O)N1CC(Nc2ccc(OC(F)(F)F)cc2)=CC1=O | -8.58% (active)
12 | Clc1ccc(-c2cn(-c3ccccc3)c(-c3ccccc3)n2)cc1 | 47.5% (inactive)
13 | O=C(N=Nc1c(O)[nH]c2ccccc12)Nc1ccc(Br)cc1 | 70.2% (inactive)
14 | CNC(=O)c1cc(Oc2ccc3c(c2)sc2nc(-c4ccc(NC(=O)[C@@H](NC(=O)OC)C(C)C)cc4)cn23)ccn1 | 51.1% (inactive)
15 | CC(=O)N(CC(O)CO)c1c(I)c(C(=O)NCCO)c(I)c(C(=O)NCC(O)CO)c1I (stereo unspecified) | 92.2% (inactive)
16 | CNC(=O)c1cc(Oc2ccc3nc(NC(=O)c4ccc5ncccc5c4)sc3c2)ccn1 | 87.8% (inactive)
17 | Cc1cc(C)c(-c2cc(O)c(-c3c(C)cc(C)cc3C)cc2O)c(C)c1 | -24.4% (active)
18 | CCN(CC)CCCC(C)NC(=S)N/N=C(\C)c1ccccn1 (stereo unspecified) | -3.79% (active)

Row | SMILES | growth
19 | O=C(O)c1ccccc1Oc1cc(-c2ccco2)nc(OCCN2CCOCC2)n1 | 105% (inactive)
20 | N#Cc1cnn(-c2nc3c(Cl)cccc3s2)c1N | 97.7% (inactive)
21 | COc1ccc(C2C3=C(COC3=O)N(CCO)c3cc4c(cc32)OCO4)cc1OC (stereo unspecified) | 65.7% (inactive)
22 | Oc1c(CN2CCN(c3ccccc3F)CC2)cc(Br)c2cccnc12 | -34.4% (active)
23 | CC(C)C1(C(C)C)NC(=O)NC1=O | 95.1% (inactive)
24 | COc1ccc2c(c1)nc(N)c1c3cccnc3cn21 | 14.9% (inactive)
25 | S=c1cnc2ccccc2[nH]1 | 86.4% (inactive)
26 | CCOC(=O)C#Cc1c(C(=O)OCC)nnn1[C@@H]1O[C@H](COC)[C@@H](OC)[C@H]1OC | 47.5% (inactive)
27 | COc1ccc(C(=O)/C=C/c2c(C(F)(F)F)nc3sccn23)cc1OC | -35.6% (active)
28 | CCOC(=O)C(Cc1ccc(OC)cc1)C(=O)OCC | 3.77% (active)
29 | Nc1nc(-c2ccc(Cl)cc2)cc(-c2cc3ccccc3oc2=O)n1 | 125% (inactive)
30 | Nc1nc(Cl)cc(NCCCCNc2cc(Cl)nc(N)n2)n1 | 101% (inactive)
31 | CC(=O)c1cc2c(N)c(C(=O)Nc3ccccn3)sc2nc1C | 83.3% (inactive)
32 | COc1cc(-c2csc(NC(=O)c3ccc(N4CCOCC4)c(C(F)(F)F)c3)n2)cc(OC)c1OC | 15.6% (inactive)
33 | Cc1ccc2nc3c(nc2c1)-c1cccc2cccc-3c12 | 93.5% (inactive)
34 | COc1cccc(C(=O)Nc2cccc(NC(=O)c3ccccn3)c2)c1 | 87.8% (inactive)
35 | CC(=O)/C(Br)=C/c1ccc(Br)o1 | -18.8% (active)
36 | C=C(C)[C@H]1CC/C(C)=C/CC[C@]2(C)O[C@H]2CC/C(C=O)=C\C1O (stereo partly specified) | 253% (inactive)
